Most compounds without a hit are left out; they make up all but 8.9% or so of the library.
HPGD inh – qHTS Assay for Inhibitors of HPGD (15-Hydroxyprostaglandin Dehydrogenase) | 15-hydroxyprostaglandin dehydrogenase [NAD(+)] (Homo sapiens), P15428 | purified HPGD, NADH fluorescence kinetic, PGE2 substrate | Potency, µM, inactives show at the top dose activity change, negative = inhibition, most hits filed as inhibitors | 150,000 compounds, 4.3% hits | AID 894, 2007; active means well fitted inhibition curve with a large enough effect, not every such curve was filed as active; inconclusive means small, poorly fitted or top-dose-only effect, or another doubt; inactive means no such curve, though single readings can be large or run the other way; further: potency means the concentration at half of the fitted maximal effect
Target sequence (P15428 whole entry, looked up): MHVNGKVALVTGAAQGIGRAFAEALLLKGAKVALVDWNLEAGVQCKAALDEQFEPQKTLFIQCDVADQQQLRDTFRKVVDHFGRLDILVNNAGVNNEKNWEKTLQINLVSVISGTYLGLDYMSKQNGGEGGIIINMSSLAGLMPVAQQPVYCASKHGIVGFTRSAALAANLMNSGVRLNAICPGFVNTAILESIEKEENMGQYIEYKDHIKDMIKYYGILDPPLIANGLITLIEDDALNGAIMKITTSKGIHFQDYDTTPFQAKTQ
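NADH formation kinetics: reaction with 30 uM PGE2 and 1 mM NAD+ (final), 20 nM enzyme, Tris-HCl pH 8 with Tween 20, after 15 min compound preincubation at room temperature. Fluorescence change, last versus first of five reads.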
IMPase inh – qHTS Assay for Identifying the Cell-Membrane Permeable IMPase Inhibitors | Inositol monophosphatase 1 (Rattus norvegicus), P97697 | inhibition (IP1 accumulation), % at 46.1 µM | AID 901, 2007 | CHO-M1 cells, IP1 accumulation, HTRF TR-FRET ratio | 120,000 tested, under 10 active; active means well fitted curve in the direction sought with a large enough effect in the signal ratio, not every such curve was filed as active; inconclusive means small, poorly fitted or top-dose-only effect, or a change in a side signal; inactive means no such curve, though single readings can be large or run the other way; the % refers to the signal ratio;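 further: cells stimulated with carbachol in lithium chloride buffer; plate controls were DMSO basal wells for no effect and reference inhibitor wells for full effect; higher means more IMPase inhibition seen as more IP1 and lower FRET ratio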
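CHO-M1 cells (CHO stably expressing M1 receptor), compound up to 46 uM final, stimulated with carbachol (50 uM as added) in buffer with 50mM LiCl, pH 7.4, 30 min at 37C. Cytosolic IP1 read by TR-FRET; AC50 from Hill fits.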
12-hLO inh – qHTS Assay for Inhibitors of 12-hLO (12-human lipoxygenase). AID 1452, 2008. purified 12-hLO, xylenol orange hydroperoxide absorbance. 150,000 compounds, 0.12% hits. Potency, µM (titrated, usually from 57.1 µM), for inactives: top-dose activity change, negative = inhibition, hits mostly inhibitors; further: potency means the concentration at half of the fitted maximal effect; nearly all actives have a fitted effect of over 55% in size
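Hydroperoxide formation by human 12-lipoxygenase from 40 uM arachidonic acid was followed colorimetrically via ferric-xylenol orange complex, using the 573/405 nm absorbance ratio. Enzyme concentration was 150 nM, with 30 min reaction at room temperature.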
NPSR antag – qHTS Assay for Antagonists of the Neuropeptide S Receptor: cAMP Signal Transduction | Q6W5P4 | CHO-NPSR cells, cAMP TR-FRET, antagonist mode | Potency, µM (series often up to 38.3 µM), for inactives: at the highest dose activity change, negative = inhibition, actives largely listed as inhibitors | 220,000 compounds, 1% hits; further: potency means the concentration at half of the fitted maximal effect; nearly all actives have a fitted effect of over 50% in size
IMPase Li inh – qHTS Assay for Identifying the Cell-Membrane Permeable IMPase Inhibitors: Potentiation with Lithium. CHO-M1 cells, IP1 TR-FRET (IP-One), carbachol + lithium. Potency, µM (titrated, usually from 59.4 µM), for inactives: at the highest dose activity, negative = IMPase inhibition, most hits filed as inhibitors. 210,000 compounds, 0.35% hits. AID 1457, 2008;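 further: IP1 builds up when IMPase is blocked and the TR-FRET signal falls; potency means the concentration at half of the fitted maximal effect; plate controls were basal vehicle for no effect and high inhibitor control for full effect; nearly all actives have a fitted effect of over 50% in size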
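CHO cells stably expressing M1 receptor (2000/well) were cultured 16–30 h, then exposed to compounds with a small lithium addition for 30 min at 37C. IP1 was measured by TR-FRET competition; AC50 from Hill fits.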
ALDH1A1 inh – qHTS Assay for Inhibitors of Aldehyde Dehydrogenase 1 (ALDH1A1); Aldehyde dehydrogenase 1A1 (Homo sapiens), P00352; Potency, µM (doses to about 75.3 µM), without a hit: at the highest dose activity, negative = inhibition, hits mostly inhibitors; 220,000 compounds, 7.3% hits; Purified ALDH1A1, NADH fluorescence, propionaldehyde substrate; active means well fitted inhibition curve with a large enough effect, not every such curve was filed as active; inconclusive means small, poorly fitted or top-dose-only effect, or another doubt; inactive means no such curve, though single readings can be large or run the other way;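 further: potency means the concentration at half of the fitted maximal effect; plate controls were no enzyme wells and a reference inhibitor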
Target sequence (P00352 whole entry, looked up): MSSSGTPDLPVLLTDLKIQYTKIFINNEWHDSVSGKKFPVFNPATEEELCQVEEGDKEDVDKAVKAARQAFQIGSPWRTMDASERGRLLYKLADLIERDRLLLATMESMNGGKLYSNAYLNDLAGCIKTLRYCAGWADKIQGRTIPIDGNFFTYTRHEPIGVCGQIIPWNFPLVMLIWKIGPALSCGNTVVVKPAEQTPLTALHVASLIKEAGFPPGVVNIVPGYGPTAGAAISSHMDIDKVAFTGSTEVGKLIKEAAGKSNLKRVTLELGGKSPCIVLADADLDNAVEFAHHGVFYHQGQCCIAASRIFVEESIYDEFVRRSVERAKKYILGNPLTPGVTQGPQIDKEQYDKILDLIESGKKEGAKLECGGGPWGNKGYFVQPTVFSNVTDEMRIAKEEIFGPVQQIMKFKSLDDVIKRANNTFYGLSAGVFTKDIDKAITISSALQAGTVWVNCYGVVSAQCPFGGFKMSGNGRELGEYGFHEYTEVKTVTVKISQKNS
Numbers without * were called inactive; ? = inconclusive; . = no result given; [ ] = another dose, or the depositor's remark. Unless noted, the call rests on the fitted dose curve; in most records, active means well fitted curve in the direction sought with a large enough effect; inconclusive means small, poorly fitted or top-dose-only effect, or another doubt; inactive means no such curve, though single readings can be large; an effect the other way counts as inactive or inconclusive. Unless noted, on the % scale 0 is the no-effect control and ±100 the full control effect.

SMILES | HPGD inh | IMPase inh | 12-hLO inh | NPSR antag | IMPase Li inh | ALDH1A1 inh
CCc1cc2c3c(c1)C(C)CC(C)(C)N3C(=O)C2=O (stereo unspecified) | -11% | . | 0% | ? | -2% | 0.32µM*
COc1ccc2cc(-c3cc(C(=O)O)c4ccccc4n3)ccc2c1 | ? | -13 | -5% | ? | 10µM* | ?
Cc1cc(C(F)F)n2nc(C(=O)Nc3ccccc3F)nc2n1 | -11% | -2 | 6% | -11%[46.1 µM] | 15%[38.3 µM] | ?
CC(C)(C)Cc1nnc(NS(=O)(=O)c2ccc(F)cc2)s1 | ? | 8 | -4% | -17%[46.1 µM] | 0%[38.3 µM] | ?
COC(=O)c1cc(C)sc1NC(=S)N1CCN(CCc2ccccc2)CC1 | . | . | . | -21% | 8% | 14µM*
Cc1ccc2cc(CCNC(=O)c3ccc(Br)o3)c(=O)[nH]c2c1 | 28µM* | 7 | -7% | -5%[46.1 µM] | -5%[38.3 µM] | ?
C=CCOc1ccccc1OC[C@H](O)CNC(C)C | -6% | 4[20.6 µM] | 1%[25.6 µM] | . | -2% | 5%[20.9 µM]
O=C(c1cc2c(cc1Br)OCCCO2)N1CCCCC1 | 2.2µM* | . | 0% | 4% | -3% | 9%
Cc1[nH]n(-c2ccccc2)c(=O)c1S(=O)(=O)c1ccccc1 | -2% | 0 | -16% | -9%[7.67 µM] | -17%[38.3 µM] | ?
Cc1ccc(NC(=S)N2CCC(c3ccc(C)cc3)C2)cc1 (stereo unspecified) | . | . | . | 3% | 5% | 28µM*
O=C(NNC(=O)c1cccs1)Nc1cccc(Cl)c1 | -14% | 5 | 3% | 1%[46.1 µM] | 0%[38.3 µM] | 1%
COc1ccc(CCNC(=O)COc2ccc([N+](=O)[O-])cc2)cc1 | . | . | . | 3% | 6% | ?
COc1cccc(C2c3c(oc4cc(C)c(C)cc4c3=O)C(=O)N2CCCN(C)C)c1 (stereo unspecified) | -11% | 7 | 0% | 7%[46.1 µM] | 1%[38.3 µM] | 28µM*
CCS(=O)(=O)c1ccc(O)c(NC(=O)CCCC(=O)O)c1 | . | . | . | 8% | . | .
Cc1ccc(S/C=C\C(=O)c2ccccc2)cc1 | -21% | 2 | 5% | 13µM* | 2%[38.3 µM] | 20µM*
CN(C)c1cc[n+](CC(=O)Nc2ccc([N+](=O)[O-])cc2Cl)cc1 | 0% | 12 | -3% | -10%[46.1 µM] | 22%[38.3 µM] | 6%
CC(=O)N(Cc1cc2c(C)cc(C)cc2[nH]c1=O)C1CCCCC1 | -22% | ? | -8% | -10%[46.1 µM] | -26%[38.3 µM] | ?
COc1ccc(-n2ncc(Cl)c(Cl)c2=O)cc1 | . | . | . | -27% | -8% | 10µM*
CCn1c(C(=O)N2CCCC(C(=O)NCCc3ccc(C)cc3)C2)cc2sccc21 (stereo unspecified) | -5% | -1 | -5% | -29%[46.1 µM] | -11%[38.3 µM] | 32µM*
Cc1cc(C(=O)CSc2nc3ccccc3c(=O)[nH]2)c(C)n1C | 22µM* | 19 | -5% | -20%[46.1 µM] | 2%[38.3 µM] | -4%
COc1ccc(Cl)cc1NC(=O)Cn1cccc1 | -16% | 7 | 2% | 10%[46.1 µM] | 2%[38.3 µM] | 13µM*
CCCOc1c(Br)cc(C(N)=O)cc1OCC | . | . | . | -3% | 1% | 9%
COc1cc(CCC(=O)Oc2ccc(C(C)=O)cc2)cc(OC)c1OC | -9% | 2 | 6% | 13% | -3% | 0%
CCCOc1ccc(N2C(=O)CC(N3CCN(c4ccccc4OC)CC3)C2=O)cc1 (stereo unspecified) | 3% | 2 | 1% | -11%[46.1 µM] | 8%[38.3 µM] | ?
CC(C)(C)C1=CC(=Nc2ccccc2N)C=C(C(C)(C)C)C1=O | 2% | . | -2% | 5% | -3% | 5%
SMILES | HPGD inh | IMPase inh | 12-hLO inh | NPSR antag | IMPase Li inh | ALDH1A1 inh
NC(=O)c1ccc(-n2nnnc2SCc2ccccc2)cc1 | -17% | -1 | 5% | -17%[46.1 µM] | 15%[38.3 µM] | 5%
CC(C)(C)c1ccc2c(c1)N(CC(=O)O)C(=O)CO2 | -4% | 6 | 1% | -20%[46.1 µM] | -5%[38.3 µM] | 3.2µM*
COc1ccc(NC(=O)C2CC(=O)n3cnnc3S2)cc1 (stereo unspecified) | 18µM* | -2 | -4% | -4%[46.1 µM] | 23%[38.3 µM] | 0.71µM*
CC(C)NC(=O)c1onc(CSc2ccccc2)c1C(=O)O | -5% | -4 | 2% | 2%[46.1 µM] | -25%[38.3 µM] | -14%
O=c1[nH]ncc(N2CCCCCC2)c1Cl | . | . | . | -19% | 24% | 10µM*
Cc1ccc(NC(=O)c2cc3c(s2)CCC3)cc1S(=O)(=O)N1CCOCC1 | -9% | 0 | -8% | -23%[46.1 µM] | 25%[38.3 µM] | 1.1µM*
CC(C)CN1C(=O)c2ccc(C(=O)Nc3ccncc3)cc2C1=O | -3% | 8 | 2% | -2%[46.1 µM] | 3%[38.3 µM] | 0.63µM*
CCC(C)Nc1nc(-c2ccc3c(c2)NC(=O)CO3)cs1 (stereo unspecified) | -7% | 4 | -12% | ? | -5%[38.3 µM] | 3.5µM*
CCCCCCN(C(=O)CCCCCN1C(=O)NC(C2CCCCC2)C(C(=O)OCc2ccccc2)=C1C)C(C(=O)NCCCC)c1ccc(OCC(=O)OC)c(C(=O)OC)c1 (stereo unspecified) | -16% | . | -5% | . | 2% | 28µM*
Cc1cc(Cl)ccc1N=C1N=C(N)c2ccccc21 | -9% | -8 | 1% | -31% | 1% | 5%
CCOc1ccc(/C=C/C(=O)Nc2ccc(C(N)=O)cc2)cc1OC | ? | -4 | -5% | -5% | 4% | ?
S=C(c1ccc(N2CCOCC2)cc1)N1CCOCC1 | 7.9µM* | -5 | -1% | -3%[46.1 µM] | 4%[38.3 µM] | 2.2µM*
Cc1ccc(S(=O)(=O)NC(CC(=O)N2CCc3ccccc32)c2ccco2)cc1 (stereo unspecified) | -3% | 14 | -8% | -16%[46.1 µM] | -14%[38.3 µM] | 14µM*
CCS(=O)(=O)c1ccc2oc(SCC(=O)Nc3ccc(OC)cc3)nc2c1 | . | . | . | -6% | 2% | -9%
CCCOc1ccc(/C=C/C(=O)Nc2ccc([N+](=O)[O-])cc2)cc1 | . | 3 | -10% | ? | . | 5%
Cc1ccc(OCCOc2ccc(Br)cc2)c([N+](=O)[O-])n1 | 10µM* | . | -5% | -11% | 8% | ?
CCOC(=O)c1c(C)oc(NC(=O)COc2ccc(Cl)cc2C)c1C#N | 32µM* | 0 | -13% | -23%[46.1 µM] | 31%[38.3 µM] | ?
Cc1ccc(C(=O)ONc2ccc(N=NC(=O)c3ccccc3O)cc2)cc1 | 28µM* | 0 | 3% | -15%[46.1 µM] | 13%[38.3 µM] | ?
CC(C)Cc1nc(SCC(=O)Nc2nnc(CC(C)C)s2)n[nH]1 | . | . | . | 13% | . | .
Cn1c(C(=O)N2CCN(C3CCCCC3)CC2)cc2c(=O)n(C)c3ccccc3c21 | -8% | 9 | 2% | 9%[46.1 µM] | 2%[38.3 µM] | 11%
COC(=O)c1sc2ncccc2c1OCc1ccc(Cl)cc1 | -11% | 5 | -6% | ? | -20%[38.3 µM] | -9%
COCCn1nnnc1C(c1cccs1)N1CCCC(C)C1 (stereo unspecified) | . | . | . | -11% | 5% | 11µM*
CC1=C(C(N)=O)C(c2ccc(C)o2)C(C(N)=O)=C(C)N1 | -10% | -6 | 0% | 3%[46.1 µM] | 20%[38.3 µM] | 40µM*
Cc1ccc(C2CC(=O)NC(SCc3ccccc3)=C2C#N)o1 (stereo unspecified) | 22µM* | 5 | ? | -19%[46.1 µM] | -19%[38.3 µM] | -103%
